Source: PubChem BioAssay
Only a selection was taken, and hits are over-represented in it overall.
HIV RNase H inh-1 = blocks HIV-1 RNase H cleavage of RNA/DNA duplex; inhibition, % at 10 µM; 65,000 tested, 1.9% active; AID 565; RT-RNase H RNA/DNA duplex cleavage, fluorescence; in the data active means inhibition above about 50%
HIV RNase H inh-2 = confirmation of HIV-1 reverse transcriptase RNase H inhibitors | shares compounds with HIV RNase H inh-1 | Recombinant RT RNase H, fluorescent RNA/DNA duplex cleavage | inhibition, % at 10 µM | 1,000 tested, 39% active | AID 651; in the data active means inhibition above about 48%
Starred values were filed as active, the others as inactive.

Screening COC(=O)C1C(=O)N2CCCSC2=C(C#N)C1c1cccs1 (centres undefined) returned HIV RNase H inh-1 -0.3.
`Cc1ccc(-n2c(SCC(=O)NCC3CCCO3)nnc2-c2ccoc2C)cc1` (centres undefined) gave HIV RNase H inh-1 83.7* and HIV RNase H inh-2 34.3.
For OCc1nc2ccccc2n1CC(O)Cn1ccc2ccccc21 (centres undefined) the results were HIV RNase H inh-1 -8.9.
Fc1ccc(COc2ccc(/C=N/n3cnnc3)cc2)cc1 was read as HIV RNase H inh-1 -26.4.
Screening Cc1ccc(C2CC(=O)N3CN(c4ccc(Br)cc4)CSC3=C2C#N)o1 (centres undefined) returned HIV RNase H inh-1 40.5.
`N#Cc1cc(-c2ccccc2)nn1-c1ccccc1` gave HIV RNase H inh-1 91.5* and HIV RNase H inh-2 55.9*.
`COc1ccc(C2C(C(C)=O)=C(C)Nc3ncnn32)cc1OC` (centres undefined) gave HIV RNase H inh-1 -5.8.
Screening O=C(CCn1c(=S)[nH]c2ccccc2c1=O)N1CCN(c2ccccn2)CC1 returned HIV RNase H inh-1 -11.9.
`Nc1nc(C2CC2)c(Sc2sc(N)nc2C2CC2)s1` gave HIV RNase H inh-1 -21.3.
`CC(C)CC(C(=O)NCc1ccccn1)N1C(=O)c2ccccc2C1=O` (centres undefined) gave HIV RNase H inh-1 -5.3.
For Cn1c(=O)c(=O)n(C)c2cc(S(=O)(=O)N3CCOCC3)ccc21 the results were HIV RNase H inh-1 -21.5.
For CCOC(=O)c1c(C2COc3ccccc3O2)csc1NC(=O)c1ccco1 (centres undefined) the results were HIV RNase H inh-1 96.7* and HIV RNase H inh-2 54.2*.
Screening CCC(C)[C@H](N)c1nnc(SCc2cccc(F)c2)o1 (some centres undefined) returned HIV RNase H inh-1 -11.0.
Screening O=C(c1cc(-c2ccco2)on1)N1CCN(c2ccccc2)CC1 returned HIV RNase H inh-1 -5.7.
CCOC(=O)c1sc(NC(C)=O)c(C(=O)OCC)c1C was read as HIV RNase H inh-1 -3.5.
`c1ccc2c(c1)CCN(c1nc3cc4c(cc3s1)OCO4)C2` gave HIV RNase H inh-1 42.8.
For COC(=O)c1ccccc1NC(=O)c1ccc2c(c1)C(=O)N(Cc1ccco1)C2=O the results were HIV RNase H inh-1 60.9* and HIV RNase H inh-2 94.3*.
Screening CC(=O)CC(=O)Nc1ccccc1NC(C)=O returned HIV RNase H inh-1 11.6.
For Cc1csc(NC(=O)c2sc3nc(-c4cccs4)ccc3c2N)n1 the results were HIV RNase H inh-1 46.9.
COc1ccc(Cc2nc(-c3cccs3)no2)cc1OC was read as HIV RNase H inh-1 71.7* and HIV RNase H inh-2 11.5.
`CCOC(=O)c1c(NC(=O)c2cccs2)sc(C(=O)N2CCOCC2)c1C` gave HIV RNase H inh-1 -24.5.
Screening Cc1cc(=O)[nH]c(/N=C(/NC(=O)c2ccccc2)Nc2ccc3c(c2)OCCO3)n1 returned HIV RNase H inh-1 48.2.
Screening CCOC(=O)CSc1nc2c(c(=O)[nH]c(=O)n2C)n1CCCc1ccccc1 returned HIV RNase H inh-1 5.6.
Cc1ccc(S(=O)(=O)N2CCCC2C(=O)OCc2ccco2)cc1 (centres undefined) was read as HIV RNase H inh-1 -4.3.
CCOC(=O)N1CCN(Cc2nc(-c3ccc(C)cc3)no2)CC1 was read as HIV RNase H inh-1 3.0.
For CCOC(=O)CSC1=C(C#N)C(c2ccccc2Cl)C(C(=O)OC)C(=O)N1 (centres undefined) the results were HIV RNase H inh-1 1.3.
`N#C/C(=C\c1ccc[nH]1)S(=O)(=O)c1ccccc1` gave HIV RNase H inh-1 -75.9.
For COc1ccccc1OCCn1c(C(C)O)nc2ccccc21 (centres undefined) the results were HIV RNase H inh-1 64.9* and HIV RNase H inh-2 41.6.
O=C1C=C(NCCN2CCOCC2)CC(c2ccccc2)C1 (centres undefined) was read as HIV RNase H inh-1 0.5.
N#CC1=C2SCN(c3ccccc3)CN2C(=O)CC1c1c(Cl)cccc1Cl (centres undefined) was read as HIV RNase H inh-1 38.2.
For COC(=O)c1cccc(CSc2nnc(C)s2)c1 the results were HIV RNase H inh-1 -23.2.
Screening Cc1cc(C(=O)Nc2sc3c(c2C#N)CCC(C)C3)no1 (centres undefined) returned HIV RNase H inh-1 1.9.
CC(OC(=O)c1cccs1)C(=O)NCC1CCCO1 (centres undefined) was read as HIV RNase H inh-1 -8.9.
Screening CCCn1c(SCC(=O)N2CCN(S(=O)(=O)c3ccc(Cl)cc3)CC2)n[nH]c1=O returned HIV RNase H inh-1 -16.4.
For NS(=O)(=O)c1ccc(NC(=O)c2ccccc2C(=O)N2CCCCC2)cc1 the results were HIV RNase H inh-1 75.7* and HIV RNase H inh-2 14.3.
`Cc1ccc(C2CC(=O)N3CN(Cc4ccco4)CSC3=C2C#N)cc1` (centres undefined) gave HIV RNase H inh-1 25.6.
For c1csc(-c2nn3c(Cn4nnc5ccccc54)nnc3s2)c1 the results were HIV RNase H inh-1 -47.6.
Screening CN(C(=O)CSc1nc2ccccc2n1CCc1ccccc1)C1CCS(=O)(=O)C1 (centres undefined) returned HIV RNase H inh-1 85.9* and HIV RNase H inh-2 -1.0.
CCCCOC(=O)C1=C(C)Nc2ncnn2C1c1cc(OC)ccc1OC (centres undefined) was read as HIV RNase H inh-1 -0.4.
O=C(CC1(O)C(=O)Nc2cc(Cl)cc(Cl)c21)c1ccccc1O (centres undefined) was read as HIV RNase H inh-1 -18.8.
COc1cccc(-c2cc(C(=O)Nc3cc(C)on3)no2)c1 was read as HIV RNase H inh-1 3.3.
For c1c2c(cc3sc(N4CCCCC4)nc13)OCO2 the results were HIV RNase H inh-1 9.1.
Cc1ccc(S(=O)(=O)N2CCN(C(=O)CSc3nc4ccccc4o3)C2)cc1 was read as HIV RNase H inh-1 -21.0.
Cc1ccc(-c2csc(NC(=O)c3cccc(N4C(=O)CCC4=O)c3)n2)o1 was read as HIV RNase H inh-1 57.5* and HIV RNase H inh-2 24.2.
`COc1ccc2nc(C)c(C(=O)OCCN(C)C)cc2c1` gave HIV RNase H inh-1 -5.4.
Screening CCOC(=O)c1[nH]c2ccc(OC)cc2c1NC(=O)CN1CCC2(CC1)OCCO2 returned HIV RNase H inh-1 73.6* and HIV RNase H inh-2 32.8.
For Cc1[nH]c2ccccc2c1C(=O)CSc1nc2cc(S(=O)(=O)N3CCCCC3)ccc2o1 the results were HIV RNase H inh-1 36.1.
For COc1ccc(-c2ccc(-c3noc(-c4ccccc4)n3)c(OC)n2)cc1 the results were HIV RNase H inh-1 2.1.
`Cc1noc(C(=O)Nc2sc3c(c2C#N)CCC3)c1Cl` gave HIV RNase H inh-1 66.6* and HIV RNase H inh-2 8.9.
`Cc1cc(C(=O)NCCC2=CCCCC2)c(C)o1` gave HIV RNase H inh-1 -20.6.
`O=C(c1ccc2c(c1)OCO2)N1CCN(c2ccccc2)CC1` gave HIV RNase H inh-1 -7.4.
Screening O=C1NCC2=C1C(c1ccc(Br)cc1)Nc1ccccc1N2 (centres undefined) returned HIV RNase H inh-1 8.0.
For COc1cc(OC)c(C2CC(=O)N3CN(c4ccc(C)cc4)CSC3=C2C#N)cc1OC (centres undefined) the results were HIV RNase H inh-1 29.8.
For O=c1nc2scc(-c3ccccc3)n2c2ccccc12 the results were HIV RNase H inh-1 2.1.
`COc1ccc2[nH]c(=O)c(CN(C(=O)C3CCCO3)c3ccc(C)cc3)cc2c1` (centres undefined) gave HIV RNase H inh-1 2.4.
CC1Cc2cc(C3(O)C(=O)c4ccccc4C3=O)ccc2N1 (centres undefined) was read as HIV RNase H inh-1 -12.6.
`Nc1nc(-c2ccco2)c(-c2ccco2)s1` gave HIV RNase H inh-1 -5.6.
